Measurements reported in PubChem BioAssay AID2685 (National Center for Advancing Translational Sciences (NCATS), 2010).
The campaign covered roughly 320,000 compounds. About 2,100 (0.66%) were called active. Not shown: some 53% with an inconclusive outcome. The call rests on the fitted dose curve; in most records, active means well fitted inhibition curve with a large enough effect in the signal ratio, with a control signal flat (not every such curve was filed as active); inconclusive means small, poorly fitted or top-dose-only effect, or effect the other way, or a change in a side signal; inactive means flat fitted curve, though single readings scatter; the % refers to the signal ratio. Only a selection was taken, and actives are over-represented in it overall.

Experiment: qHTS Assay for Lipid Storage Modulators in Drosophila S3 Cells;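 on cell number change: cells counted by Cell Tracker Red CMTPX staining in the red channel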; on lipid storage change, negative = inhibition: on the % scale 0 is the no-effect control and ±100 the full control effect
Settings: BODIPY lipid droplet fluorescence, 18-24 h, cells fed with added oleic acid; cell number change: measured here: cell count max response; series mostly up to 46.1 µM; lipid storage change, negative = inhibition: at the top concentration
Summary of the method: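 Laser-scanning cytometry quantifies lipid droplet accumulation (500–530 nm total intensity; droplet/cell object ratio) in oleic acid-fed (400 uM added) Drosophila S3 cells treated with a concentration series. 20 uM Triacsin C defined 100% inhibition.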
Potency means the concentration at half of the fitted maximal effect.

SMILES	lipid storage change, negative = inhibition	cell number change	Potency	outcome
COc1cccc(NC(=S)N2CCN(C)CC2)c1	-6.39% (inactive)	-7.43%		
COc1ccccc1C1NC(=O)NC(C)=C1C(=O)OCc1ccccc1 (configuration not stated)	7.18% (inactive)	8.03%		
O=C(Nc1nncs1)c1ccccc1Br		9.55%	32.6 µM (active)	
O=C(NCCN1CCOCC1)c1sc2cc(Cl)ccc2c1Cl		-3.15%	4.61 µM (active)	
COCC(=O)Nc1ccc(OCc2ccccc2)cc1		4%		inactive
O=C(O)c1ccc(NC(=O)c2cn(-c3ccccc3)nc2-c2cccc(Cl)c2)cc1	-13.3% (inactive)	4.66%		
CC(C)Oc1cccc(C(=O)N2CCCC2)c1	-2.89% (inactive)	0.879%		
Cc1cc(C)cc(C(=O)N2CCC3(CC2)NCCc2[nH]cnc23)c1	-13.7% (inactive)			
O=C(Nc1nccs1)c1ccccc1Br	8.98% (inactive)	3.63%		
OCCN1CCN(c2cc(C(F)(F)F)nc3c(F)cccc23)CC1	5.94% (inactive)	16.3%		
CCCCCCN1C2=NCCCN2c2ccccc21	0.312% (inactive)	-6.55%		
COc1cc2c(cc1OC)n(CC(=O)NC1CCCCCC1)n1c(C)cc(=O)nc21		-21.9%	8.2 µM (active)	
C=CCN1C(=O)C2(OCCO2)c2cc(C)ccc21	-2.45% (inactive)	5.32%		
O=C(NC(N1CCOCC1)C(Cl)(Cl)Cl)c1cc([N+](=O)[O-])cc([N+](=O)[O-])c1 (configuration not stated)	2.11% (inactive)			
Cc1ccc(-n2c(SCC(=O)O)nc3sc4c(c3c2=O)CCCC4)cc1	6.87% (inactive)	9.08%		
COc1ccc(NC(=O)C2CC(c3ccccc3O)=NO2)cc1OC (configuration not stated)				inactive
CC(C)CCn1c(CN(C)Cc2ccccc2)nc2c1c(=O)n(C)c(=O)n2C	15.2% (inactive)	-8.94%		
O=C(Cn1cc([N+](=O)[O-])cn1)Nc1nc2ccccc2s1				inactive
COc1ccc(NS(=O)(=O)c2ccc3oc(=O)ccc3c2)cc1	-5.71% (inactive)	-11.6%		
CCN1C(=O)[C@H]2[C@@H](c3ccc(-c4ccccc4)cc3)N[C@@](CC(C)C)(C(=O)OC)[C@H]2C1=O	7.26% (inactive)	7.59%		
O=C(c1ccccc1)N(Cc1ccc(F)cc1)Cc1nc2ccccc2c(=O)[nH]1	4.2% (inactive)	-10.1%		
Cc1[nH]c(C)c(S(=O)(=O)NCCc2ccccc2)c1C(=O)N1CCCC1	10.2% (inactive)	13.4%		
Cc1ccc2c(c1)N(CC(=O)NCCC1=CCCCC1)C(=O)c1cccnc1O2	0.185% (inactive)	12.4%		

SMILES	lipid storage change, negative = inhibition	cell number change	Potency	outcome
Cc1cccc(C)c1NC(=O)CS(=O)CC(=O)NCC1OCCc2ccccc21 (configuration not stated)	-1.05% (inactive)	9.92%		
O=C(CCN1c2ccccc2Sc2ccccc21)Oc1ccccc1	1.68% (inactive)	-0.775%		
CCCN1CCC(N2CCCC(C(=O)O)C2)CC1 (configuration not stated)	4% (inactive)	9.47%		
O=C(Nc1nc2c(F)cc(F)cc2s1)C1CCN(C(=O)c2ccc(F)cc2)CC1	25.4% (inactive)	13.4%		
COc1ccccc1OCC(=O)Nc1cc(NC(=O)COc2ccccc2OC)cc(C(=O)O)c1		-10.7%		inactive
Cc1nc(N2CCN(c3ccccc3O)CC2)c2c(-c3ccccc3)csc2n1		-4.5%	4.11 µM (active)	
Cc1cc(=O)[nH]c(SCC(=O)O)c1C#N		-1.88%		inactive
Cc1ccc(NC(=O)c2ccc(Cl)c(NC(=O)c3cccs3)c2)cc1		17.6%	25.9 µM (active)	
Cc1occc1C(=O)N/N=C/c1sc(N2CCOCC2)nc1-c1ccccc1	-6.96% (inactive)	-21.3%		
CN(C(=O)COC(=O)CCc1nc2ccccc2c(=O)[nH]1)C1CCS(=O)(=O)C1 (configuration not stated)		-1.94%		inactive
CC(NC(=O)c1ccco1)c1nc(-c2ccccc2)no1 (configuration not stated)		24.3%	25.9 µM (active)	
O=C(Nc1ncccn1)c1cccc(F)c1	20.9% (inactive)	-18.7%		
O=C(c1cccc([N+](=O)[O-])c1)N(c1ccccn1)c1ccccn1	-6.93% (inactive)	2.68%		
CCOC(=O)N1CCN(C(=O)COc2ccc(S(=O)(=O)NC(C)C)cc2)CC1	5.97% (inactive)	-5.69%		
O=C(CN1C(=O)NC2(CCCC2)C1=O)Nc1cc(S(=O)(=O)N2CCOCC2)ccc1OCC(F)(F)F	0.0733% (inactive)	18%		
C=C(C)CSc1nnc([C@@H]2CCCN2)o1	6.25% (inactive)	9.92%		
COc1cc(/C=C2\SC(N3CCc4ccccc4C3)=NC2=O)cc(OC)c1OC	23.5% (inactive)	4.12%		
CCN(C(=O)COC(=O)c1cc(=O)c2ccccc2o1)c1c(N)n(Cc2ccccc2)c(=O)[nH]c1=O	-18.7% (inactive)			
Cc1cc(C(F)(F)F)c2c(N)c(C(=O)NC3CC3)sc2n1		-6.29%	17.8 µM (active)	
Cc1ccc2c(c1)c1nnc(SCC(=O)NC3CC3)nc1n2C		0.855%	5.8 µM (active)	
O=[N+]([O-])C1=CC=C2C(=NC3(CCCCC3)N2O)C1=NCCO	-7.19% (inactive)	-8.38%		
CC(=O)Nc1ccc(NC2=CC(=O)c3ccccc3C2=O)cc1	6.65% (inactive)	4.49%		
O=C(O)c1ccc(NC2=C(N3CCOCC3)C(=O)c3ccccc3C2=O)cc1	-9.76% (inactive)	-2.96%		
